Bioassay records deposited in PubChem by several laboratories.
HSF1 inh: HSF1 inhibition. activity change, negative = inhibition, % at 7.5 µM (by protocol). 300,000 compounds, 0.77% hits. NIH3T3-HGL HSE-luciferase, MG132-induced, luminescence 8 h; stronger effect = lower value;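 active = more than half of replicate wells show activity change below -50%, luminescence cut by over half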;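 note: luciferase reports HSF-1 transcriptional activity via heat shock element; 0% = median of DMSO wells and -100% = zero luminescence signal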
TLR4 MyD88 comp: inhibitors of human TLR4-MyD88 binding; O00206+Q99836; HeLa CL3-4 TLR4/MyD88 BLA complementation, FRET ratio; inhibition, % at 8.4 µM; 200,000 compounds, 0.18% hits; in the data active = inhibition above about 25%;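 note: 0% = vehicle and 100% = reference inhibitor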
HSF1 activator: increases HSF-1 driven luciferase reporter signal; AID 504408; 300,000 compounds, 1.7% hits; activation, % at 9 µM; NIH3T3-HGL HSF-1 luciferase reporter, MG132, 8 h; 100% = twice DMSO control signal;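 active = mean replicate activation of at least 50% with a set share of replicates each reaching 50%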;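 note: 0% = median of the neutral control wells and 100% = twice that signal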
NOD2 RIPK2 PPI: NOD2-RIPK2 protein interaction inhibition | inhibition, % at 4.98 µM | O43353 | AID 624267 | 360,000 compounds, 0.38% hits | CHO BLA complementation NOD2-RIPK2, CCF4 ratio; in the data active = inhibition above about 21%;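 note: 0% = vehicle only and 100% = reference blocker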
TLR9-MyD88 inh: blocks human TLR9 binding to MyD88. Q9NR96+Q99836. CHO BLA complementation TLR9-MyD88, CCF4 FRET ratio. inhibition, % at 4.98 µM. 340,000 compounds, 0.21% hits;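 active = inhibition above the mean over all tested compounds plus 3 SD, cut at about 21% in these data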;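 note: 0% = DMSO only wells and 100% = clavulanate BLA inhibitor control wells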
* hit, by the source's call; ? = inconclusive; / = not tested or not shown. The list is not random: actives were taken first. Their share in the collection is about 2.4%.

SMILES	HSF1 inh	TLR4 MyD88 comp	HSF1 activator	NOD2 RIPK2 PPI	TLR9-MyD88 inh
Cc1ccc(C)c(Sc2ccc(NC(=O)CCl)cc2)c1	32	4	75*	/	/
COc1ccc(CCNC(=O)c2nn(C)c3c2CS(=O)(=O)c2ccccc2-3)cc1OC	3	/	-2	-2	6
Cc1ccc(NC(=O)Nc2c(C)n(C)n(-c3ccccc3)c2=O)cc1	-7	/	9	-9	14
O=C(CCl)Nc1sccc1C(=O)c1ccccc1	43	/	61*	3	-2
O=C(OCc1nnc(-c2ccccc2)o1)c1ccccc1	4	-2	14	4	-1
Nc1nonc1N/N=C\c1ccccc1	0	/	5	6	-13
Fc1cccc(C2NN=C(c3ccccc3)S2)c1 (centres undefined)	25	-14	61*	5	6
N#Cc1nc(-c2cccs2)oc1NCc1ccc(Cl)cc1	16	1	63*	-9	1
O=C(c1cccc(Br)c1)c1nc2ccccc2[nH]c1=O	/	/	/	-20	/
CCOC(=O)Cn1nc(C)c(NC(=O)COc2ccc([N+](=O)[O-])cc2)c1C	-53*	4	-63	-6	2
CC(OC(=O)C1CC1)C(=O)Nc1cc(Cl)cc(Cl)c1 (centres undefined)	/	/	/	-11	-16
O=C(Nc1cccc(NC(=O)c2ccc(Cl)cc2)n1)c1ccc(Cl)cc1	-5	/	-8	-3	1
Cc1ccc(-c2nnc(SCC(=O)Nc3nccs3)n2N)cc1	-61*	5	-64	-4	-4
Cc1cccc(NC(=O)Cn2c(/C=C/c3ccccc3)nc3ccccc32)c1	42	7	55*	2	0
Cc1cc(C)c2c(N)c(-c3nc4ccccc4[nH]3)sc2n1	33	-3	73*	9	10
O=C(CCS(=O)(=O)c1ccccc1)N(CCCN1CCOCC1)c1nc2ccc(F)cc2s1	138	/	147*	14	-2
OC(CN1c2ccccc2Sc2ccccc21)Cn1nnc2ccccc21 (centres undefined)	19	8	63*	-2	-1
CCOC(=O)c1cnc(SCc2ccc(C)cc2)nc1N	32	-6	?	-5	-1
S=C(c1ccc(-c2ccc(Cl)c(Cl)c2)o1)N1CCOCC1	37	-2	59*	4	4
COc1ccc(-c2cc(CCC(=O)N3CCN(c4cc(C)ccc4C)CC3)[nH]n2)cc1	/	/	/	-5	-1
O=C(Nc1cccnc1)c1cc(S(=O)(=O)N2CCCCC2)c(Cl)cc1Cl	-8	/	-12	3	-3
O=C(C(=O)N1CCN(c2ccccc2)CC1)c1ccncc1	/	/	/	-20	/
Cc1nc2c(cc1C(=O)N/N=C/c1ccc(O)c(O)c1)c(=O)n(C)c(=O)n2C	-73*	4	-79	8	3
Cc1ccc(C(=O)Cn2nnc3ccccc32)cc1C	30	-4	58*	-7	-5
Cc1ccc(S(=O)(=O)NC2=C(N3CCN(c4ccccc4F)CC3)C(=O)c3ccccc3C2=O)cc1	-37	-12	-37	1	5
SMILES	HSF1 inh	TLR4 MyD88 comp	HSF1 activator	NOD2 RIPK2 PPI	TLR9-MyD88 inh
CCOc1ccc(-c2nc(CSCC(=O)NCc3ccco3)c(C)o2)cc1	-72*	-13	-74	-16	1
COc1ccc(Cl)cc1NC(=O)Cn1c(C)csc1=O	/	/	/	-6	-6
CC(C)CCNC(=O)c1ccc2c(SCC(=O)O)c3c(nc2c1)CCC3	-86*	/	-89	-2	-6
COC(=O)c1ccc(NC(=O)Nc2ccccc2F)cc1	35	9	70*	0	0
CC(=O)OCCCNc1cc(Sc2ccc(C)cc2)c2nonc2c1[N+](=O)[O-]	-80*	2	-84	1	-9
COc1ccc(C#Cc2ccc(C3=CC(=O)CC(C)(C)C3=O)cc2)cc1	/	/	/	-3	-2
CC(C(=O)Nc1ccccc1Br)N1c2cccc3cccc(c23)S1(=O)=O (centres undefined)	35	/	67*	1	-9
Cc1ccn2c(Cc3ccccc3)c(-c3ccc(F)cc3)nc2c1	/	/	/	-2	-5
COCC(=O)Nc1ccc2c(c1)[C@@H]1C[C@H](CC(=O)OC)O[C@@H](CO)[C@@H]1O2	/	/	/	-3	3
COc1ccc([C@@]23Oc4cc(OC)cc(OC)c4[C@]2(O)[C@H](O)[C@H](C(=O)N(C)C)[C@H]3c2ccccc2)cc1	88*	/	88*	21	12
NS(=O)(=O)c1ccc(CCNC(=O)CSc2nc3ccsc3c(=O)n2C2CC2)cc1	-6	-1	5	-12	-6
O=C1c2cccc3cccc(c23)C(=O)N1Cc1cccnc1	-4	/	16	-6	9
CCOC(=O)Cc1cc(=O)[nH]n(-c2ccccc2)c1=O	/	/	/	0	-2
CC(O)(c1ccc(F)c(F)c1)c1nc(-c2ccc(F)c(Cl)c2)cs1 (centres undefined)	/	/	/	-4	/
CCNC(=O)C1(C)CCN(Cc2noc(-c3c(C)noc3C)n2)C1 (centres undefined)	/	/	/	-15	/
O=C(C=Cc1ccccc1)CC(c1ccccc1)N1CCOCC1 (centres undefined)	/	/	/	12	-1
Cc1ccc(S(=O)(=O)NC(=NCc2ccccc2)c2ccc(F)cc2)cc1	-77*	/	-82	0	-1
CCc1ccc2c(c1)[C@H]1OCC[C@H]1[C@@H](c1cccs1)N2	45	-1	69*	0	9
CC(=O)Nc1ccc(-c2ccnc3c2CC(C)(C(=O)NCCc2ccccc2)O3)cc1 (centres undefined)	/	/	/	-6	/
Cc1nn(-c2nc3ccccc3[nH]2)c(N)c1-c1ccccc1	45	-3	71*	0	-3
N#Cc1ccccc1COC(=O)c1cc(=O)c2ccccc2o1	24	/	63*	-5	-1
COc1ccc(NC(=O)C/C(C)=N/NC(=O)c2cnccn2)cc1	-6	5	10	-11	-5
c1ccc(CSc2ncnc3c2cnn3-c2ccccc2)cc1	-59*	2	-68	4	-4
CN(CC(=O)Nc1ccc(Cl)c(Cl)c1)C(=O)C1CCCC1	/	/	/	-3	-9
O=[N+]([O-])c1c(NCCCO)cc(Sc2ccc(Cl)cc2)c2nonc12	164	0	?	8	9
